{"source": "PubChem BioAssay (NCI)", "note": "Values joined by “and” are separate entries in the source; they are usually repeats but may differ in a detail not shown here. Equal values may be shown once. About 79,000 compounds went through this panel and 15% of them were active in at least one assay; those are over-represented in the sample as a whole. Unmarked numbers belong to inactive results. Active and inactive are the calls of the source. Rule as the data show it: active = growth inhibition above about 70%; inactive = the rest."}
{"experiment": "NCI Yeast Anticancer Drug Screen. Data for the mec2-1 strain (AID 157)", "conditions": "S. cerevisiae mec2-1 strain, at 50.0 µM (retest, dose inferred, filed as 5.0), hits give high values", "how_it_was_run": "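Readout is yeast growth inhibition, normalised to vehicle-treated controls, in the mec2-1 strain exposed to compound.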"}
{"smiles": "O=C1C(CN2CCCCC2)CCCC1CN1CCCCC1", "note": "(stereo unspecified)", "growth inhibition": "44%"}
{"smiles": "NC(=O)c1cc(Br)cc(Br)c1O", "growth inhibition": "86% (active)"}
{"smiles": "CN(C)c1ccc(/C=C/c2ccc3ccccc3[n+]2C)cc1", "growth inhibition": "98% (active)"}
{"smiles": "C1=C(CN2CCCCC2)COc2ccccc21", "growth inhibition": "45%"}
{"smiles": "O=C1Nc2ccccc2C1(O)C/C(=N/O)c1ccc2ccccc2c1", "note": "(stereo unspecified)", "growth inhibition": "40%"}
{"smiles": "CC(C)(S)C(N)C(=O)O", "note": "(stereo unspecified)", "growth inhibition": "-8%"}
{"smiles": "COC(=O)[C@@H](NS(=O)(=O)CC12CCC(CC1)C2(C)C)C(C)(C)C", "growth inhibition": "51%"}
{"smiles": "CN(CCN1C(=O)c2cccc3cccc(c23)C1=O)CCN1C(=O)c2cccc3cccc(c23)C1=O", "growth inhibition": "97% (active)"}
{"smiles": "CN(C)CCCN=c1c2ccccc2n(O)c2cccc([N+](=O)[O-])c12", "growth inhibition": "-4%"}
{"smiles": "O=C(/C=C/c1ccc(Cl)cc1)NC1C=Nc2ccc([N+](=O)[O-])cc2NC1=O", "note": "(stereo unspecified)", "growth inhibition": "93% (active)"}
{"smiles": "O=C(CC(=O)CC(O)(c1ccccc1)c1ccccc1)CC(=O)c1ccccc1", "growth inhibition": "98% (active)"}
{"smiles": "O=C(c1ccc(Cl)cc1)C(O)c1ccc(Cl)cc1", "note": "(stereo unspecified)", "growth inhibition": "14% and 35%"}
{"smiles": "COc1ccc2c(c1)C(Cc1ccc(Oc3ccc(CC4c5cc(OC)ccc5CC[N+]4(C)C)cc3)cc1)[N+](C)(C)CC2", "note": "(stereo unspecified)", "growth inhibition": "51%"}
{"smiles": "O=C(NO)c1cccnc1", "growth inhibition": "-1%"}
{"smiles": "Oc1c(Cl)c(Cl)c(Cl)c2ccccc12", "growth inhibition": "98% (active)"}
{"smiles": "CSC1SCC2C(=O)N(C)C(C(C)C)C(=O)OCC(NC(=O)c3cnc4ccccc4n3)C(=O)NC(C)C(=O)N(C)C1C(=O)N(C)C(C(C)C)C(=O)OCC(NC(=O)c1cnc3ccccc3n1)C(=O)NC(C)C(=O)N2C", "note": "(stereo unspecified)", "growth inhibition": "98% (active)"}
